Records with an inconclusive call do not appear. Where a call stands in place of a potency, no number is given. Active and inactive are the calls of the source. The call rests on the fitted dose curve; in most records, active means well fitted activation curve with a large enough effect in the repeat runs; inconclusive means weak or mixed curves; inactive means no such curve, though single readings can be large or run the other way.

This test in a line: qHTS assay for small molecules that induce genotoxicity in human embryonic kidney cells expressing luciferase-tagged ATAD5 (AID 651632). Further: nearly all actives have a fitted effect of over 15% in size. As to conditions: HEK293T ATAD5-luciferase induction, 16 h; series mostly up to 83.3 µM. From the text:
U.S. Tox21 Program National Center for Advancing Translational Sciences [NCATS] NIH Chemical Genomics Center [NCGC] U.S. Environmental Protection Agency [EPA] National Institutes of Environmental Health Sciences [NIEHS] National Toxicology Program [NTP] U.S. Food and Drug Administration [FDA] Tox21 Assay Overview: As cancer cells divide rapidly and during every cell division they need to duplicate their genome by DNA replication. The failure to do so results in the cancer cell death. Based on this concept, many chemotherapeutic agents were developed but have limitations such as low efficacy and severe side effects etc. A new cell based assay was developed to find the compounds that effectively block DNA replication either by directly damaging DNA or by inhibiting other cellular mechanisms. Enhanced Level of Genome Instability Gene 1 (ELG1; human ATAD5) protein levels increase in response to various types of DNA damage. Using a luciferase reporter-gene tagged with ATAD5, a cell-based assay [developed by Kyungjae Myung, NHGRI, NIH] was used to measure the induction of ATAD5 in human embryonic kidney cells (HEK293T). So, increase in luciferase activity can be used to identify the compounds that cause genetic stress.
Tox21 Assay Protocol Summary: For genotoxicity screening, 2,000 cells in 5 uL/well were dispensed into white, solid-bottom 1536-well plates using a Multidrop Combi (Thermo Scientific) dispenser. Following transfer of 23 nL compound or DMSO vehicle by a pin tool, the plates were incubated 16 hr at 37C and 5% CO2. 5 ul Amplite (AAT Bioquest, Inc.) was then added to each plate and following 30 min incubation at room temperature, luciferase activity was quantified on a ViewLux CCD-based plate reader.
Regarding `CCCSC(=O)N(CCC)CCC`, the Potency entry was “inactive”. For `COC(=O)c1c(C(F)F)nc(C(F)(F)F)c(C2=NCCS2)c1CC(C)C`, the Potency result was “inactive”. In the case of `O=[N+]([O-])c1cccc(O)c1` it was “inactive”; in that of `COc1ccc(C(=O)N2CCCC2=O)cc1`, “inactive”.

Turning to `OC(Cn1cncn1)(c1ccc(F)cc1)c1ccccc1F` (stereo not given), the Potency result was “inactive”. For `COP(=S)(OC)Oc1ccc(S(N)(=O)=O)cc1`, the Potency result is “inactive”. In the case of `N#Cc1c(Cl)cccc1Cl` it was “inactive”; in that of `CCOC(=O)/C=C(C)/C=C/C[C@@H](C)CCCC(C)C`, “inactive”. In the case of `COC(=O)C1=CCCN(C)C1` it was “inactive”.

With `C1CCC(C2CCCCC2)CC1`, the Potency entry was “inactive”. In the case of `CCOP(=O)(OCC)OP(=O)(OCC)OCC` it was “inactive”; in that of `CS(=O)(=O)c1cc(C(F)(F)F)ccc1C(=O)c1cnoc1C1CC1`, “inactive”; in that of `CC(C)[N+](=O)[O-]`, “inactive”.

`CCC#N`: the Potency result is “inactive”. For the molecule `CCCCc1c(C)nc(NCC)[nH]c1=O`, the Potency result was “inactive”.

Consider `ClC(Cl)C(Cl)Cl`, for which the Potency result was “inactive”.

For `NC(=S)C(N)=S`, the Potency result was “inactive”. In the case of `C=CC1CC=CCC1` (stereo not given) it was “inactive”; in that of `CC(Cl)(Cl)[N+](=O)[O-]`, “inactive”. In the case of `CC1CN1P(=O)(N1CC1C)N1CC1C` (stereo not given) it was “inactive”; in that of `CC1CCC(=O)O1` (stereo not given), “inactive”. For the molecule `CCOc1nc(C(Cl)(Cl)Cl)ns1`, the Potency result is “inactive”. In the case of `C#CCN1C(=O)COc2cc(F)c(N3C(=O)C4=C(CCCC4)C3=O)cc21` it was “inactive”; in that of `CC1(C)COP(Oc2ccccc2)OC1`, “inactive”. In the case of `O=C(CCCN1CCC(n2c(=O)[nH]c3ccccc32)CC1)c1ccc(F)cc1` it was “inactive”; in that of `Fc1ccc(C2(Cn3cncn3)OC2c2ccccc2Cl)cc1` (stereo not given), “inactive”; in that of `CC(COc1ccc(Oc2ccccc2)cc1)Oc1ccccn1` (stereo not given), “inactive”.

On to `ClC(Cl)Br`, for which the Potency result was “inactive”. To `O=S(=O)(O)C(F)(F)C(F)(F)C(F)(F)C(F)(F)C(F)(F)C(F)(F)F` belongs “inactive”; to `Cc1ncc(CNC(=O)N(CCCl)N=O)c(N)n1`, “inactive”. For `CC1CCCCC1NC(=O)Nc1ccccc1` (stereo not given), the Potency result was “inactive”. In the case of `CC(CC(C#N)(c1ccccc1)c1ccccc1)N(C)C` (stereo not given) it was “inactive”; in that of `CCOP(=S)(OCC)Oc1nc(Cl)n(C(C)C)n1`, “inactive”; in that of `CC(C)(C)C(=O)C(Oc1ccc(Cl)cc1)n1cncn1` (stereo not given), “inactive”.

Regarding `CCN(CC)C(=O)[C@@H]1C=C2c3cccc4[nH]cc(c34)C[C@H]2N(C)C1`, the Potency entry was “inactive”. Regarding `O=C(O)c1ccc2[nH]cc(CCCCN3CC=C(c4ccccc4)CC3)c2c1`, the Potency entry was “inactive”.

As for `O=C(NCO)NCO`, the Potency entry was “inactive”. In the case of `CNC(=O)Oc1c(C(C)(C)C)cc(C)cc1C(C)(C)C` it was “inactive”; in that of `COC(C)(C)C`, “inactive”.

For `O=NN1CCN(N=O)CC1`, the Potency result was “inactive”.

The values are drawn from PubChem BioAssay (Tox21).
